# Assay results as given in PubChem BioAssay AID493131 (Broad Institute, 2011).
# In all, about 340,000 compounds went through this assay and about 3,300 (0.97%) were called active. This is one part of a sample in which actives are shown more often than they occur. Unmarked numbers belong to inactive results.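 Rule for the calls: active = mean activation above about 17%, with every replicate also reaching it (limit read from the data, passing the limit was not always enough); inconclusive = only one of the two conditions met; inactive = the rest.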
# Target: Protein FosB (Mus musculus) (UniProt P13346)
# Sequence (P13346 whole entry, looked up): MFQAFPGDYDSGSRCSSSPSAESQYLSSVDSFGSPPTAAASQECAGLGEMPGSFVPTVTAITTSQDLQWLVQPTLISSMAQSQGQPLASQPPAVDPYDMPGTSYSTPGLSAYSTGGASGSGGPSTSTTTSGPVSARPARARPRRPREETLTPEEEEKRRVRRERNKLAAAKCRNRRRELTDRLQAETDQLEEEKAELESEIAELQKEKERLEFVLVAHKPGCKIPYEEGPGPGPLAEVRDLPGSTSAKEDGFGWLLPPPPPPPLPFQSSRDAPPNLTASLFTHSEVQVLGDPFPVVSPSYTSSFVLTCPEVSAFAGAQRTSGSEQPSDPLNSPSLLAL
# Test: enhancers of mouse delta FosB DNA binding – biochemical, fluorescence polarization, TAMRA-CDK5 oligo, single point, primary screen (AID 493131);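 note: fluorescence polarization rise as delta FosB binds a TAMRA Cdk5 AP-1 oligo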
# Conditions: purified delta FosB, at 25 µM, stronger effect = higher value, percent of positive-control signal above neutral wells
row,SMILES,activation
1,Cn1c(=O)c2ccccc2n(CC(=O)Nc2ccc3c(c2)OCCO3)c1=O,5.57%
2,N#Cc1c(NC(=O)CSc2nc3ccccc3c(=O)n2Cc2ccco2)sc2c1CCCC2,6.6%
3,CCn1cc(CN2CCC(C(=O)Nc3cccc(-c4cccc(Cl)c4)c3)CC2)c(C)n1,-5.85%
4,Cc1ccc2occ(/C=N/NC(=O)c3ccccc3C)c(=O)c2c1,-9.18%
5,COc1ccccc1CNC(=O)c1cc(=O)c2ccccc2o1,-8.74%
6,COc1cccc2c1C(=O)c1c(O)c3c(c(O)c1C2=O)CC(O)(C(C)=NNC(=O)c1ccc(Cl)c(Cl)c1)CC3OC1CC(N)C(O)C(C)O1 (stereo not drawn),-409%
7,CC1(C(=O)O)CCC(C(=O)Nc2ccc(Cl)c(Cl)c2)C1(C)C (stereo not drawn),-5.56%
8,COc1cc(OC)cc(C(=O)NC(C(=O)N2CCC2)C(C)C)c1 (stereo not drawn),0.275%
9,O=C(Nc1ccc(C(=O)NCc2ccccc2Cl)cc1)C1=CSCCO1,-4.85%
10,O=C(NCCN=C1NS(=O)(=O)c2ccccc21)c1ccc(S(=O)(=O)N2CCOCC2)cc1,-16.1%
11,COC(=O)c1ccc(NC(=O)CSc2nc(N)c(NC(=O)c3ccc(Br)o3)c(=O)[nH]2)cc1,10.1%
12,Cc1ccc(CC2CC(=O)N(c3ccc4c(c3)OCCO4)C2=O)cc1 (stereo not drawn),-9.23%
13,CCOc1cc2ccccc2cc1C(=O)Nc1ccccn1,-0.935%
14,C#CCOCCOCCOCCNc1nc(N2CCN(C(=O)[C@H](CCCCN)n3cc(CCC(=O)O)nn3)CC2)nc(N2CCN(C(=O)[C@H](CCCCN)n3cc(CC(C)O)nn3)CC2)n1 (stereo partly drawn),2.6%
15,COc1cccc(C2CC(c3cccs3)=NN2C(=O)CSC2=NCCS2)c1OC (stereo not drawn),-11.4%
16,O=C(O)c1ccc(S(=O)(=O)c2ccccc2)s1,0.96%
17,CCOc1ccc(NC(=O)CSc2ncnc3c2sc2ccccc23)cc1,-0.561%
18,COc1ccc(CCNC(=O)CSc2nc3[nH]ncc3c(=O)n2-c2cccc(C(F)(F)F)c2)cc1OC,0.114%
19,COc1ccc(C(=O)NN2C(=O)C3C(c4ccccc4)C=CC(c4ccccc4)C3C2=O)cc1 (stereo not drawn),-10.4%
20,CC(NC(=O)COC(=O)CCC(=O)c1ccc(Cl)cc1)c1ccccc1 (stereo not drawn),-9.29%
21,CCCC(=O)N(CCN1CCOCC1)c1nc2ccc(OCC)cc2s1,1.55%
22,CN(C(=O)COC(=O)c1ccc(Br)o1)c1c(N)n(Cc2ccccc2)c(=O)[nH]c1=O,5.25%

row,SMILES,activation
1,Cc1cc(=O)[nH]c2nnnn12,-4.86%
2,CC(=O)c1ccc(S(=O)(=O)N2CCC(Oc3ccc(-n4cnnn4)cc3)CC2)cc1,12.7%
3,C[N+](C)(CCCCCC[N+](C)(C)CCCN1C(=O)c2cccc3cccc(c23)C1=O)CCCN1C(=O)c2cccc3cccc(c23)C1=O,85% (active)
4,CCC(=O)NC(Nc1cc(C)ccn1)(C(F)(F)F)C(F)(F)F,-2.53%
5,COc1ccc(NC(=O)CN(C)C(=O)c2ccc(NC3CC3)c([N+](=O)[O-])c2)cc1,4.11%
6,COc1ccccc1NC(=O)Nc1nnc(Cc2ccc(F)cc2)s1,-2.06%
7,c1ccc2c(CCN3CCNC[C@H]3Cc3cccc4ccccc34)cccc2c1,12.1%
8,O=C(NC1CCCC1)C(c1ccc(Cl)cc1)N(C(=O)c1csnn1)C1CC1 (stereo not drawn),-6.23%
9,COc1ccc(N(CC(=O)N/N=C/c2cccc3c2OCCO3)S(=O)(=O)c2ccc(NC(C)=O)cc2)cc1,-0.26%
10,O=C(/C=C/c1ccc(F)cc1)NCCNC(=O)/C=C/c1ccc(F)cc1,53.1% (active)
11,CCc1ccc2nc(N(CCCN(C)C)C(=O)c3ccc4c(c3)OCCO4)sc2c1,-10.5%
12,COc1ccc(CC(=O)Nc2ccc(C(=O)NC(C)(C)C)cc2)cc1,35.1% (active)
13,CCn1c(=O)c2cc(C(=O)Nc3cccc(C(C)=O)c3)sc2c2ccccc21,73.2% (active)
14,Cc1nnnn1/C(=C\c1ccccc1)C(=O)OCC(=O)N1CC2(C)CC1CC(C)(C)C2 (stereo not drawn),-16.8%
15,NC(=O)c1nnsc1-c1ccc(-c2snnc2C(N)=O)cc1,12.3%
16,COc1cccc(OCc2cc(/C=N/NC(=O)c3nc(Cl)c(Cl)c(N)c3Cl)ccc2OC)c1,59.2% (active)
17,COc1cc(C)ccc1OCC(=O)OCC(=O)c1ccc[nH]1,6.43%
18,CC(C(=O)O)N1C(=O)c2cccc3cccc1c23 (stereo not drawn),2.8%
19,O=C1CC(Sc2ncn[nH]2)C(=O)N1c1ccccc1 (stereo not drawn),1.52%
20,CN(CC(O)COc1ccc(S(=O)(=O)N2CCOCC2)cc1Cl)C1CCCCC1 (stereo not drawn),-9.15%
21,COc1ccc(C2CC(c3cccs3)Nc3nnnn32)cc1 (stereo not drawn),-5.14%
22,COC(=O)c1c(C(=O)OC)c(-c2cccc(C)c2)n2c1CS(=O)C2 (stereo not drawn),-2.6%

row,SMILES,activation
1,O=C1/C(=C/c2ccc3c(c2)OCO3)Oc2cc(OCC(=O)N3CC(O)C[C@H]3C(=O)O)ccc21 (stereo partly drawn),-7.81%
2,O=C1CC(c2ccccc2)C(=O)N1c1cccc(O)c1 (stereo not drawn),0.8%
3,O=C(Nc1ccc(Br)cc1)c1cc(S(=O)(=O)Nc2ccccn2)ccc1Cl,40.2% (active)
4,COc1ccc(C)cc1NC(=O)CSc1cccc[n+]1[O-],6.31%
5,CCc1ccc(CNC(=O)C2CCN(c3nnc(C)c4c(C)n(-c5ccc(C)cc5)nc34)CC2)cc1,82.7% (active)
6,CS(=O)(=O)N(CC(=O)N1CCN(Cc2ccccc2)CC1)c1ccc2c(c1)OCCO2,-2.7%
7,COc1ccc2oc(C(=O)OCC(=O)N(CC(C)C)c3c(N)n(Cc4ccccc4)c(=O)[nH]c3=O)c(C)c2c1,3.39%
8,COc1ccc(CCNC(=O)C2CCCN2C(=O)Nc2ccccc2)cc1OC (stereo not drawn),1.24%
9,O=C(Nc1ccc(Br)cn1)C1CCN(S(=O)(=O)c2cccs2)CC1,0.962%
10,CCOC(=O)c1cc(=O)c2ccc(OCc3ccccc3)cc2o1,-2.05%
11,COc1ccc(-c2cc(C(=O)n3cnc4ccccc43)c3ccccc3n2)cc1,-10%
12,CC(=O)Nc1ccc(S(=O)(=O)N2CCN(CCCOc3cc(C)ccc3C)CC2)cc1,0.131%
13,O=C(NC1CCCCC1)n1c(=O)oc2cc(S(=O)(=O)N3CCCCC3)ccc21,3.88%
14,O=C1c2cccnc2C(Nc2ccc(S(=O)(=O)N3CCCCCC3)cc2)N1Cc1ccccc1 (stereo not drawn),-10.2%
15,O=C(Cc1ccc(-n2c(=O)c3sccc3n(Cc3ccc(F)cc3)c2=O)cc1)NCc1ccco1,20.9% (active)
16,COc1ccc2c(c1)c(=Cc1ccc(N(C)C)cc1)c1cc(-c3ccccc3)[n+](C)n12,126% (active)
17,Cc1ccc(C)c(NC(=O)C(c2ccccc2)N2CCN(CC(=O)NC3CC3)CC2)c1 (stereo not drawn),-10.9%
18,O=C(O)C1C2C=CC(O2)C1C(=O)Nc1ccccn1 (stereo not drawn),2.08%
19,COc1cccc(/C=C2/SC(=S)N(CC(=O)NC3C=CS(=O)(=O)C3)C2=O)c1 (stereo not drawn),35.9% (active)
20,NC(=O)NC(=O)CSc1nc2cc([N+](=O)[O-])ccc2n1-c1cccc(C(F)(F)F)c1,20.9% (active)
21,O=C(c1ccc(NS(=O)(=O)c2ccc3[nH]c(=O)[nH]c3c2)cc1)N1CCCCC1,-5.69%
22,Cc1cccc(-n2nc3c(c2NC(=O)c2cc4ccccc4o2)CS(=O)(=O)C3)c1,-22.1%

row,SMILES,activation
1,CN1CCN(c2nc(Nc3ccc(O)cc3)nc3ccccc23)CC1,10.9%
2,O=C(COC(=O)c1ccc(S(=O)(=O)N2CCc3ccccc3C2)cc1)NC(=O)NCc1ccco1,61.2% (active)
3,Cc1ccc(-n2c(SCC(=O)Nc3ccc4c(c3)OCO4)nnc2-c2ccccn2)cc1,-2.46%
4,O=C(O)c1ccccc1C(=O)NC1=NN(c2ccccc2)CC1,-3.52%
5,CCOc1ccc2[nH]c(C(=O)N/N=C/c3cccc(OC)c3OC)cc2c1,-5.75%
6,COc1ccc(CCN2C(=O)CC(N3CCC(C(N)=O)CC3)C2=O)cc1OC (stereo not drawn),-2.97%
7,COc1ccc2nc(/N=C(\N)NC(=O)Nc3ccccc3)nc(C)c2c1,52.1% (active)
8,O=c1c2ccccc2oc2nc(C3CCCCC3)n(Cc3ccco3)c(=O)c12,34% (active)
9,CCc1nc2oc3ccccc3c(=O)c2c(=O)n1Cc1ccc(OC)cc1,-18.5%
10,Cc1ccc(C(=O)NNc2ncnc3ccccc23)cc1,-2.14%
11,Nc1nonc1-n1nnc(C(=O)N/N=C/C2CCCCC2)c1-c1ccccc1,-11.3%
12,Cc1ccc(NC(=O)COc2ccc(/C=N\NC(=O)c3cccnc3)cc2)cc1C,82.7% (active)
13,Cc1ccc2nc(-c3ccccn3)cc(C(=O)Nc3ccc4c(c3)OCO4)c2c1,36.9% (active)
14,C=CCn1c(=NC(=O)c2ccc(S(=O)(=O)N3CCCC3)cc2)sc2cc(NC(C)=O)ccc21,50.4% (active)
15,CC1(C)Oc2ccc(C(=O)N3CCOCC3)cc2N(CC(=O)Nc2ccccc2)C1=O,-4.29%
16,COc1ccc(C(=O)Nc2ccnn2C2CCN(Cc3ccncc3)CC2)cc1,-4.76%
17,O=C(NCc1cccs1)c1cc(-c2ccccn2)nc2ccc(Br)cc12,2.96%
18,CC1CCCCC1NC(=O)/C(C#N)=C/C=C/c1ccccc1[N+](=O)[O-] (stereo not drawn),-2.37%
19,COc1ccc(/C=C/C(=O)Nc2ccc(C34CC5CC(CC(O)(C5)C3)C4)cc2)cc1OC,51.4% (active)
20,Cc1ccc(OS(=O)Nc2cccc3nccnc23)cc1 (stereo not drawn),-0.877%
21,CCC(CO)Oc1cc(NC(=O)c2cccc3ccccc23)c2ncn(C(C)C)c2c1 (stereo not drawn),-12.6%
22,O=C(NCc1ccccc1)C1CCCN(S(=O)(=O)c2cccs2)C1 (stereo not drawn),-3.74%
